Source: PubChem BioAssay AID1439 (NMMLSC, 2008)
Hit rate of the full screen: of about 220,000 compounds, about 770 (0.35%) were called active. Not shown: some 15% with an inconclusive outcome. No stated cut-off is given here; in the data, active means binding response below about 49% or above about 150%; inconclusive means no clear call, values can overlap the other calls; inactive means in between. The sample as a whole holds a higher share of actives than the screen did.

Each compound was assayed against Guanine nucleotide-binding protein G(o) subunit alpha (Homo sapiens) (UniProt P09471) (assay: RGS7-Galphao binding modulators, primary screen, biochemical, multiplexed bead flow cytometry (AID 1439;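 further: fluorescent Galphao held in activated GDP-AlF4 state binding bead-coupled RGS7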)). Conditions: at 10 µM, actives lie on both sides.
Sequence of Guanine nucleotide-binding protein G(o) subunit alpha (Homo sapiens) (P09471 whole entry, looked up): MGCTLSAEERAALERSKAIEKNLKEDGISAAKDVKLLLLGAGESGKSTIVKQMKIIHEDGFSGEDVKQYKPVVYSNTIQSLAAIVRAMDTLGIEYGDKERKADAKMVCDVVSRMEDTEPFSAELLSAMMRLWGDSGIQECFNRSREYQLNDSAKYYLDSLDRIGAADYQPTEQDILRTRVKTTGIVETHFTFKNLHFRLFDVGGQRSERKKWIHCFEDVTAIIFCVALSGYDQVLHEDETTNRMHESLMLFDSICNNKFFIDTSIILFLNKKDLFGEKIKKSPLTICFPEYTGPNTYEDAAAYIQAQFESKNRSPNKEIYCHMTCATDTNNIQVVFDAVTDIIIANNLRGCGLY

SMILES	binding response (% of control)
CC(C)N1CCC(N2CCN(Cc3cccnc3)CC2CCO)CC1 (stereo not drawn)	100% (inactive)
C=CCn1c(Cn2nnc3ccccc32)nnc1SCC(=O)N/N=C/c1cc(Br)cc(OC)c1O	-19.4% [inhibitor] (active)
Cc1cccc(NC(=S)N2CCCC(c3nc4ccccc4[nH]3)C2)c1 (stereo not drawn)	106% (inactive)
CCOC(=O)CSc1nc2c(sc(=S)n2CCc2ccccc2)c(=O)n1Cc1ccco1	113% (inactive)
O=C(COC(=O)CCc1ccc(S(=O)(=O)N2CCOCC2)cc1)Nc1cccc(Cl)c1	99.8% (inactive)
CSc1ccc(C(=O)C2CCCN(C(=O)c3ccc(C)nc3)C2)cc1 (stereo not drawn)	96% (inactive)
COCCN(CCOC)S(=O)(=O)c1ccc(/C(O)=C(\C#N)c2nc3ccccc3[nH]2)cc1	104% (inactive)
CC(=O)NC1C(OCc2ccccc2)OC(COC(C)=O)C(OC(C)=O)C1OC(C)=O (stereo not drawn)	99.5% (inactive)
Cn1c(=O)c2c(n(Cc3ccccc3)c1=O)NC(=O)C2CC(=O)N1CCc2ccccc2C1 (stereo not drawn)	13.5% [inhibitor] (active)
CCCCCCCNc1nc(Cl)nc(NCCO)n1	93.6% (inactive)
Cc1ccc(NC(=O)c2cccnc2C(=O)Nc2ccc(C)cc2)cc1	106% (inactive)
CCN1CCN(Cc2c(O)ccc3c(=O)c(-c4ccc(OC)c(OC)c4)c(C(F)(F)F)oc23)CC1	97.2% (inactive)
CCCn1c(NC(=O)C23CC4CC(CC(O)(C4)C2)C3)nc2ccccc21	104% (inactive)
Cc1ccc(-c2cc(C(F)(F)F)n3ncc(C(=O)N4CCCCC4c4cccnc4)c3n2)cc1 (stereo not drawn)	100% (inactive)
O=C(NC1CCCC1)C(c1ccc(N2CCOCC2)cc1)N(C(=O)c1ccco1)c1ccccc1F (stereo not drawn)	95.4% (inactive)
Clc1ccc(C2CC(c3cccs3)n3ncnc3N2)cc1Cl (stereo not drawn)	99.3% (inactive)
O=C(CC1SC(=Nc2ccccc2F)N(CCN2CCOCC2)C1=O)Nc1ccc(F)cc1F (stereo not drawn)	87% (inactive)
Cn1c(=NC(=O)c2ccco2)sc2cccc(F)c21	103% (inactive)
CN(C)c1ccc(/C=N/NC(=O)C(O)c2ccc(Br)cc2)cc1 (stereo not drawn)	101% (inactive)
COC(=O)CNC(=O)c1ccc(OC2CCN(C(=O)C3CC3)CC2)cc1	105% (inactive)
O=C(O)CCn1c(SCc2cc(=O)n3ccccc3n2)nc2ccsc2c1=O	101% (inactive)
Cc1ccccc1NC(=O)Cn1c(=O)n(CC2CCCO2)c(=O)c2ccccc21 (stereo not drawn)	106% (inactive)
CN(CC(=O)NC1CCCCC1)S(=O)(=O)c1cccc2cccnc12	241% (active)
COc1ccc2oc(=O)c(C(=O)N3CCCC3)cc2c1	101% (inactive)
CCOc1cc(C(=O)N2CCc3cc(OC)c(OC)cc3C2)ccc1OC(F)F	159% (active)
Cn1c(CCN2CCCCCC2)nc2cc(NC(=O)Nc3ccccc3)ccc21	106% (inactive)
Cn1c(Cn2nnc3ccccc32)nnc1SCC(=O)c1ccccc1F	103% (inactive)
S=C1Nc2cc(Cl)ccc2Sc2ccccc21	100% (inactive)
